Measured values as given in the supplement of paper PMC3334620.
Over roughly 33,000 sequences, “E-score (-0.5 to 0.5)” has its median near -0.04; the highest 2% begin near 0.36. The list comes from a sample in which the highest values are over-represented; it also holds similar and randomly drawn sequences.

molecular target: T1, Hmlalpha2 (UniProt P0CY09); assay: PBM E-score (8-mer binding enrichment) (E-score (-0.5 to 0.5)); higher = stronger / more preferred TF binding; conditions: protein concentration: 200 nM; construct: GST-full length
T1 sequence: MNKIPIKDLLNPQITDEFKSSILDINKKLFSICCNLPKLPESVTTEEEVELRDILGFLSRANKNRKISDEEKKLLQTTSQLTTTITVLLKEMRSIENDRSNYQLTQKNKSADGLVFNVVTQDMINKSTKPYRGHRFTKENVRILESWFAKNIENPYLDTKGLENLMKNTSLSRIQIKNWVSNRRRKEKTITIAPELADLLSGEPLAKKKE
Method: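 Universal 'all 10-mer' protein binding microarrays (Agilent AMADID 015681) probed with GST-tagged S. cerevisiae TFs (full-length or DBD) made by in vitro transcription/translation (PURExpress), about 100-200 nM. Bound TF was detected with fluorescent anti-GST. Each ungapped 8-mer (which stands for itself and its reverse complement) is scored by the PBM enrichment score (E-score), a modified Wilcoxon-Mann-Whitney statistic from -0.5 to +0.5, computed with the Universal PBM Analysis Suite. Scale: above 0.35 generally sequence-specific binding.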

Sequence	PBM E-score
GTGTCAAC	0.305
GGGGATAA	-0.178
GATTACAC	0.483
AATGTACA	0.366
GATTAACA	0.413
AGGTGTAG	0.0925
GATGTCGA	0.126
CTGTAATA	0.286
ATGTTTTC	0.421
CCACTAGC	-0.111
AAACCTTT	-0.111
GTGTTATA	0.444
ACCGCTGG	-0.228
AAACATAG	0.291
AGGTAAAT	0.24
ACTTAACT	0.159
AAGTATCT	0.0958
AAAGGGAC	-0.2
ATATTACG	0.352
AGACTCAT	-0.0539
GAGCTATA	-0.0673
GAGTAATA	0.286
ACGCGTTA	0.342
ATGTTGTC	0.364

Sequence	PBM E-score
TCCATGAA	0.043
ATCGCGGA	-0.302
ACGCTTGC	-0.0163
GTTTTGAA	0.315
ATTACAGA	0.333
TATTAACA	0.428
CCGTTAAA	0.125
GACATGCC	0.212
AATAACAC	0.396
CCGGGGAG	-0.241
AATAACAG	0.307
ATGTAAGC	0.374
CTACAACA	0.283
CCCCTGTC	-0.152
CCAACCCG	-0.242
GGTAAACA	0.333
AATATTAG	0.0923
CAAGAGCA	-0.00496
ACACAACC	0.305
ACTACACC	0.166
AGCGTGTG	0.249
AGGGGTTG	-0.253
ACGCCCGG	-0.193
CTGTATAA	0.209

Sequence	PBM E-score
ACGTGTCG	0.308
CCATGTAG	0.416
CACATGCA	0.234
CCCTATCG	-0.272
CATGAGGC	-0.166
ACCGCGAT	-0.0546
CACATCCC	-0.0137
GTATTAAA	0.307
ATAGATTA	0.151
AAGTTAAC	0.303
CTATTCGC	-0.117
AAACGTAT	0.278
GCACGATA	0.154
ATGTCATA	0.311
AATACGTG	0.383
GGGCAGAA	0.0375
ATGTGTTC	0.233
GTGTGTAA	0.465
CTGCCAGA	-0.232
ACGTGTGA	0.229
GTTTACAA	0.425
CTTTTGCA	0.105
AACACGGC	0.359
CACACCAG	-0.011

Sequence	PBM E-score
ATACACGG	0.445
AACTTCAC	0.121
TACATGTA	0.479
ACACATAG	0.282
ATAGTGGC	-0.192
AAAAAGAT	-0.00444
GGCTTAAA	-0.0594
AATCTACA	0.438
AACTCACT	0.0592
CTGTTCTA	0.102
ACATGGCG	0.324
ATATAACA	0.384
GACATAGA	0.145
CACTACAG	0.126
ATACCTGA	0.0295
GACAGGCC	-0.143
AATGCCCA	0.0243
TATTTAAA	0.207
AAAACACG	0.426
GACAACAC	0.319
CACATGTG	0.163
CATTCTCG	-0.0595
